Test in all cases: NCI-60 one-dose screen, 48 h (100 = growth as untreated, 0 = no growth, -100 = all killed)
Common to all, as to details: 10 µM unless noted

The subject of experiment [1] is NCI-H23 lung.
The subject of experiment [2] is NCI-H226 lung.
Experiment [3] has as its system NCI-H322M lung.
Experiment [4] relates to HOP-62 NSCLC.
Experiment [5] deals with NCI-H460 lung.
The subject of experiment [6] is NCI-H522 lung.
The subject of experiment [7] is A549/ATCC NSCLC.
Experiment [8] concerns 786-0 renal.
Experiment [9] deals with DU-145 prostate.
Experiment [10] relates to K-562 leukemia.
Experiment [11] has as its system MALME-3M melanoma.
Experiment [12] concerns MDA-MB-231 breast.
The subject of experiment [13] is RXF 393 renal.
Experiment [14] relates to SF-268 CNS.
The subject of experiment [15] is SF-295 CNS.
Experiment [16] deals with SF-539 CNS.
Experiment [17] has as its system UACC-257 melanoma.
The test system of experiment [18] is M14 melanoma.
Experiment [19] deals with COLO 205 colon.

The panel holds about 83,000 compounds, 20% with a hit somewhere; the sample as a whole holds those more often.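 Single-dose data. Exposure time 48 hours. Values below 10 considered active.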 A number with no mark means an inactive call. Calls of active or inactive are those of the source.

Turning to `COc1ccc(/C=C/C(=O)c2cccc(NC(=O)CSc3nc4ccccc4c(=O)n3-c3ccccc3)c2)cc1OC`, the growth in experiment [1] was 106%; in [2], 93.2%; in experiment [3], 105%; in [4], 111%; in experiment [5], 100%; in experiment [6] it was 96.9%. Besides, the growth in experiment [7] is 91.5%; in experiment [8], 103%; in experiment [9], 105%; in [10], 89.9%; in [11], 107%; in experiment [12], 97.3%. Besides, the growth is 97.7% in experiment [13]; 94.6% in experiment [14]; 103% in experiment [15]; 101% in experiment [16]; 110% in [17]; 102% in experiment [18].
Take `CN1CCC(n2cc(Nc3ncc4c(=O)n(-c5c(Cl)cccc5Cl)cc(Br)c4n3)cn2)CC1`: the growth in [1] was 8.53% (active); in experiment [2] it was 33.9%; in experiment [3], 41.9%; in experiment [4] it was 28%; in experiment [5], 1.23% (active); in experiment [6], -8.22% (active). In addition, the growth in [7] is 36.2%; in experiment [8] it was 20.5%; in [9] it was 23.1%; in experiment [10], 6.48% (active); in [11], 69.5%; in experiment [12], 22%. Further, the growth was -58.3% (active) in [13]; 39.7% in experiment [14]; 42.4% in experiment [15]; 5.25% (active) in experiment [16]; 82.1% in [17]; 35% in experiment [18].
As for `NC(N)=Nc1ccc(Oc2cccc(Nc3ccc(Cl)c(C(F)(F)F)c3)c2)cc1`, the growth in experiment [1] was 47.4%; in experiment [2], 53.3%; in experiment [3], 61.9%; in experiment [4], 13.4%; in experiment [5], 2.61% (active); in experiment [6], 49%. Further, the growth is 57.4% in experiment [7]; 53% in experiment [8]; 47.8% in experiment [9]; 5.61% (active) in [10]; 6.88% (active) in experiment [12]; 50% in [13]. Further, the growth is 32.8% in [14]; 4.34% (active) in experiment [15]; 80.9% in experiment [16]; 27.6% in experiment [17]; 41.1% in [18].
As for `Cc1ccc2sc3c(c2c1)OC(N)=C(C#N)C3c1ccc(Cl)cc1` (centres undefined), the growth in experiment [1] was 86.2%; in experiment [2], 68%; in experiment [3] it was 99%; in [4], 79.6%; in experiment [5], 56.2%; in [6], 58.2%. Besides, the growth was 96.9% in [7]; 102% in experiment [8]; 96.7% in [19]; 76.8% in experiment [9]; 71.5% in experiment [11]; 65.2% in [12]. Besides, the growth was 50.6% in experiment [13]; 89.3% in [14]; 74% in experiment [15]; 70.8% in experiment [16]; 89.8% in experiment [17]; 64.5% in [18].
In the case of `O=C(CN1CCN(c2cc(=O)n(-c3ccccc3)c3ccccc23)CC1)Nc1nc(-c2ccc(Cl)cc2)cs1`, the growth in [1] is 49.8%; in [2], 47.4%; in experiment [3], 89.1%; in [4], 65.8%; in experiment [5], 54.8%; in experiment [6], 56.3%. Further, the growth in experiment [7] was 52.6%; in experiment [8], 67.6%; in experiment [19], 57.3%; in [9], 61.6%; in [10], 24.2%; in experiment [12] it was 74.7%. For the same compound, the growth in [13] was 67%; in experiment [14], 54.5%; in experiment [15], 62.6%; in [16], 76.1%; in experiment [17], 28%; in experiment [18], 55.1%.
On to `CCN1CCN(C(=O)[C@]23CCC(C)(C)C[C@H]2C2=CC[C@@H]4[C@@]5(C)Cc6c([nH]c7ccccc67)C(C)(C)[C@@H]5CC[C@@]4(C)[C@]2(C)CC3)CC1`, for which the growth in experiment [1] is 87.7%; in [2], 84.4%; in experiment [3], 89.1%; in experiment [4], 110%; in [5] it was 76.5%; in [6], 90.5%. For the same compound, the growth was 59.7% in [7]; 94.2% in experiment [8]; 102% in [19]; 83.3% in experiment [9]; 74.1% in experiment [12]; 75.9% in experiment [13]. Further, the growth in experiment [14] was 90.1%; in experiment [15] it was 91.9%; in experiment [16], 94%; in [17], 88.2%; in experiment [18], 84.5%.
For the compound `CC(C)(C)c1ccc(C(=O)Nc2sc3c(c2C(N)=O)CCC(O)C3)cc1` (centres undefined), the growth is 66.5% in experiment [1]; 68.7% in [2]; 58.1% in [3]; 63% in [4]; 17% in [5]; 31.2% in [6]. Besides, the growth is 39.6% in experiment [7]; 15.4% in [8]; 6.84% (active) in [19]; 58.6% in [9]; 6.74% (active) in experiment [10]; 65.6% in experiment [12]. Further, the growth in [13] is 44.5%; in experiment [14], 63.2%; in experiment [15], -1.38% (active); in experiment [16] it was 23.3%; in experiment [17] it was 36.8%; in [18] it was -3.35% (active).
Take `O=C(CN1CCN(c2cc(=O)n(-c3ccccc3)c3ccccc23)CC1)Nc1nc(-c2ccccc2)cs1`: the growth is 60.8% in experiment [1]; 48.2% in [2]; 89.4% in [3]; 66.4% in experiment [4]; 32.2% in experiment [5]; 66.5% in experiment [6]. For the same compound, the growth in [7] is 56.2%; in experiment [8], 89.3%; in experiment [9] it was 72.7%; in experiment [10], 22.4%; in experiment [12] it was 62.6%; in experiment [13] it was 76.9%. The growth in [14] is 79.2%; in experiment [15] it was 66.7%; in experiment [16] it was 77.1%; in [17] it was 48.5%; in experiment [18], 69.7%.
For `FC(F)(F)c1cc(Nc2cccc(Oc3ccc(NC4=NCCN4)nc3)c2)ccc1Cl`, the growth is 19.5% in [1]; 41.9% in experiment [2]; -3.79% (active) in experiment [3]; -47.9% (active) in [4]; -69.2% (active) in experiment [5]; 2.14% (active) in experiment [6]. Also, the growth in experiment [7] was 12.1%; in experiment [8], -11.4% (active); in experiment [19], -38.3% (active); in experiment [9] it was -19.3% (active); in experiment [10], -19% (active); in experiment [12], 9.73% (active). The growth is 18.1% in [13]; 34.8% in experiment [14]; -78.5% (active) in [15]; 51.6% in experiment [16]; 27% in [17]; -50.7% (active) in experiment [18].
